# Results filed as inconclusive are left out. Entries that show only a call come without a potency. Unmarked numbers belong to inactive results. Active and inactive are the calls of the source. The call rests on the fitted dose curve; in most records, active means well fitted curve in the direction sought with a large enough effect; inconclusive means small, poorly fitted or top-dose-only effect, or another doubt; inactive means no such curve, though single readings can be large; an effect the other way counts as inactive or inconclusive.
# Target: Metallo-beta-lactamase type 2 (Klebsiella pneumoniae) (UniProt C7C422)
# Sequence (C7C422 whole entry, looked up): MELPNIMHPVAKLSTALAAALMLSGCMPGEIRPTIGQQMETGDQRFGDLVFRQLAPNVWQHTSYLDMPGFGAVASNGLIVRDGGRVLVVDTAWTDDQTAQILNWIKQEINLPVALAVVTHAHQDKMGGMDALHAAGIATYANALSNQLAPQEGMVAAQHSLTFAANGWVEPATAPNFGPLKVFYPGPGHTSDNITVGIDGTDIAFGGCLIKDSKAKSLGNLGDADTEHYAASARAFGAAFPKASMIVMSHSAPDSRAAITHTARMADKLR
# Experiment: qHTS to identify inhibitors of the New Delhi Metallo-beta-lactamase (NDM): assay validation screen against the NCATS LOPAC Collection (AID 1794843);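 further: nitrocefin turnover by NDM-1 measured as 485 nm absorbance at plateau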
# Conditions: NDM-1 enzyme, nitrocefin hydrolysis, absorbance 485 nm; series mostly up to 38.4 µM; activity change, negative = inhibition: at the top concentration
# In short: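 NDM-1 at 2 nM final in 50 mM HEPES pH 7.0 with 1 uM ZnSO4 and 0.01% Tween20 was preincubated with library compounds in DMSO. Nitrocefin (50 uM stock) was then added, and absorbance at 485 nm was read at the kinetic plateau.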
row,SMILES,"activity change, negative = inhibition [%]"
1,Cc1ccccc1C(OCCN(C)C)c1ccccc1 (stereo unspecified),-6.07
2,Nc1nc2c(ncn2COCCO)c(=O)[nH]1,-2.62
3,NS(=O)(=O)c1cc2c(cc1Cl)NC=NS2(=O)=O,0.805
4,c1ccc([C@H]2CN3CCSC3=N2)cc1,-10.1
5,NNCCc1ccccc1,2.03
6,N[C@@H]1CONC1=O,3.4
7,O=C1CCC(N2C(=O)c3ccccc3C2=O)C(=O)N1 (stereo unspecified),-4.62
8,O=C1CCc2cc(OCCCCc3nnnn3C3CCCCC3)ccc2N1,-3.97
9,C1COC(NC(C2CC2)C2CC2)=N1,0.969
10,C[C@]12CCC(=O)C=C1CC[C@@H]1[C@@H]2[C@@H](O)C[C@@]2(C)[C@H]1CC[C@]2(O)C(=O)CO,3.53
11,CC(C)C[C@H](NC(=O)[C@@H](O)[C@H](N)Cc1ccccc1)C(=O)O,-10.3
12,NC[C@H](O)c1ccc(O)c(O)c1,7.62
13,CCOC(=O)C1=C[C@]2(CC)CCCN3CCc4c(n1c1ccccc41)[C@@H]32,-9.45
14,O=C(Nc1nc2ccccc2n1CCN1CCOCC1)c1cccc([N+](=O)[O-])c1,2.07
15,O=NN(CCCl)C(=O)NCCCl,2.79
16,Nc1ccc(S(=O)(=O)Nc2ccnn2-c2ccccc2)cc1,-7.42

row,SMILES,"activity change, negative = inhibition [%]"
1,Cn1cnc([N+](=O)[O-])c1Sc1ncnc2nc[nH]c12,1.72
2,Clc1cccc(Cl)c1NC1=NCCN1,-7.25
3,CC(C[N+](C)(C)C)OC(N)=O (stereo unspecified),-5.04
4,Cc1[nH]c(=O)c(C#N)cc1-c1ccc2nccn2c1,4.22
5,CCn1cc(C(=O)O)c(=O)c2cc(F)c(N3CCNC(C)C3)c(F)c21 (stereo unspecified),-13.8
6,NC(=O)c1cnccn1,1.04
7,Cc1[nH]c(=O)c(C#N)cc1-c1ccncc1,14.8
8,Oc1ccc(C2CNCCc3c2cc(O)c(O)c3Cl)cc1 (stereo unspecified),-3
9,CN1CCN(CCCN2c3ccccc3Sc3ccc(C(F)(F)F)cc32)CC1,-21.7
10,OC(CN1CCC(Cc2ccc(F)cc2)CC1)c1ccc(Cl)cc1 (stereo unspecified),5.06
11,Cc1cccc(-c2[nH]c(C(C)(C)C)nc2-c2ccc3nccnc3c2)n1,-5.03
12,O=c1[nH]cnc2[nH]ncc12,1.24
13,NC(N)=NC(=O)c1nc(Cl)c(N)nc1N,0.483
14,CCCC(CCC)C(=O)O,-1.59
15,Nc1nc2ccc(OC(F)(F)F)cc2s1,-0.596
16,O=C(O)COCCN1CCN(C(c2ccccc2)c2ccc(Cl)cc2)CC1 (stereo unspecified),-16.1

# Target: Glutathione peroxidase 1 (Homo sapiens) (UniProt P07203)
# Sequence (P07203 whole entry, looked up): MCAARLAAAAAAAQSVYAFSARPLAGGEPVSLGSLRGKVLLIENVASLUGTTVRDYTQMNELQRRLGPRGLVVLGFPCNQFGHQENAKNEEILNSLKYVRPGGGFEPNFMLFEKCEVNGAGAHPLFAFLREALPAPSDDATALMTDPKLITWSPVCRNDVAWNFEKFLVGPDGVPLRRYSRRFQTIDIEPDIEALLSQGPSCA
# Experiment: Primary qHTS Assay for Inhibitors of Recombinant Selenoprotein Glutathione Peroxidase 1 (GPX1) (AID 1845191); further: nearly all actives have a fitted effect of over 65% in size; further: potency means the concentration at half of the fitted maximal effect
# Conditions: recombinant GPX1, GR-coupled NADPH fluorescence, 15 min; series mostly up to 48.8 µM; activity, negative = inhibition: at the top concentration
# In short: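 Recombinant GPX1 (10 nM final) was preincubated with compound for 30 min at room temperature, then reacted with 1 mM GSH, 0.5 mM CHP, 0.5 mM NADPH and 100 nM glutathione reductase; NADPH fluorescence (340/450 nm) was read at 0 and 15 min.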
SMILES,Potency,outcome,"activity, negative = inhibition [%]"
Cc1ccccc1C(OCCN(C)C)c1ccccc1 (stereo unspecified),inactive,–,–
Nc1nc2c(ncn2COCCO)c(=O)[nH]1,inactive,–,–
NS(=O)(=O)c1cc2c(cc1Cl)NC=NS2(=O)=O,inactive,–,–
c1ccc([C@H]2CN3CCSC3=N2)cc1,inactive,–,–
NNCCc1ccccc1,inactive,–,–
N[C@@H]1CONC1=O,inactive,–,–
O=C1CCC(N2C(=O)c3ccccc3C2=O)C(=O)N1 (stereo unspecified),inactive,–,–
O=C1CCc2cc(OCCCCc3nnnn3C3CCCCC3)ccc2N1,inactive,–,–
C1COC(NC(C2CC2)C2CC2)=N1,inactive,–,–
C[C@]12CCC(=O)C=C1CC[C@@H]1[C@@H]2[C@@H](O)C[C@@]2(C)[C@H]1CC[C@]2(O)C(=O)CO,inactive,–,–
CC(C)C[C@H](NC(=O)[C@@H](O)[C@H](N)Cc1ccccc1)C(=O)O,inactive,–,–
NC[C@H](O)c1ccc(O)c(O)c1,inactive,–,–
CCOC(=O)C1=C[C@]2(CC)CCCN3CCc4c(n1c1ccccc41)[C@@H]32,12.8 µM (active),–,–
O=C(Nc1nc2ccccc2n1CCN1CCOCC1)c1cccc([N+](=O)[O-])c1,inactive,–,–
O=NN(CCCl)C(=O)NCCCl,inactive,–,–
Nc1ccc(S(=O)(=O)Nc2ccnn2-c2ccccc2)cc1,inactive,–,–

SMILES,Potency,outcome,"activity, negative = inhibition [%]"
Cn1cnc([N+](=O)[O-])c1Sc1ncnc2nc[nH]c12,inactive,–,–
Clc1cccc(Cl)c1NC1=NCCN1,inactive,–,–
CC(C[N+](C)(C)C)OC(N)=O (stereo unspecified),inactive,–,–
Cc1[nH]c(=O)c(C#N)cc1-c1ccc2nccn2c1,inactive,–,–
CCn1cc(C(=O)O)c(=O)c2cc(F)c(N3CCNC(C)C3)c(F)c21 (stereo unspecified),inactive,–,–
NC(=O)c1cnccn1,inactive,–,–
Cc1[nH]c(=O)c(C#N)cc1-c1ccncc1,inactive,–,–
Oc1ccc(C2CNCCc3c2cc(O)c(O)c3Cl)cc1 (stereo unspecified),inactive,–,–
CN1CCN(CCCN2c3ccccc3Sc3ccc(C(F)(F)F)cc32)CC1,inactive,–,–
OC(CN1CCC(Cc2ccc(F)cc2)CC1)c1ccc(Cl)cc1 (stereo unspecified),–,inactive,–
Cc1cccc(-c2[nH]c(C(C)(C)C)nc2-c2ccc3nccnc3c2)n1,inactive,–,–
O=c1[nH]cnc2[nH]ncc12,inactive,–,–
NC(N)=NC(=O)c1nc(Cl)c(N)nc1N,–,–,-23
CCCC(CCC)C(=O)O,inactive,–,–
Nc1nc2ccc(OC(F)(F)F)cc2s1,inactive,–,–
O=C(O)COCCN1CCN(C(c2ccccc2)c2ccc(Cl)cc2)CC1 (stereo unspecified),inactive,–,–

# Target: Phospholipid hydroperoxide glutathione peroxidase GPX4 (Homo sapiens) (UniProt P36969)
# Sequence (P36969 whole entry, looked up): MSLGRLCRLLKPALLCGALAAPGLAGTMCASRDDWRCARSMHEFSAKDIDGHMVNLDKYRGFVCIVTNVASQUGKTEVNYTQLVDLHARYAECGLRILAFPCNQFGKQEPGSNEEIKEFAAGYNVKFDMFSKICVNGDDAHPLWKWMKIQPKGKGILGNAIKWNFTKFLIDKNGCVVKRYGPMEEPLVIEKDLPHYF
# Experiment: Primary qHTS Assay for Inhibitors of Recombinant Selenoprotein Glutathione Peroxidase 4 (GPX4) (AID 1845192); further: nearly all actives have a fitted effect of over 65% in size
# Conditions: recombinant GPX4, GR-coupled NADPH fluorescence, 15 min; series mostly up to 50 µM; activity change, negative = inhibition: at the top concentration
# In short: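 GR-coupled readout: 100 nM GR, 1 mM GSH, 0.5 mM NADPH; NADPH fluorescence (ex 340/em 450 nm) read at t=0 and after 15 min RT. GPX4 200 nM, preincubated 30 min with compound; substrate 0.5 mM CHP.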
SMILES,Potency,"activity change, negative = inhibition [%]",outcome
Cc1ccccc1C(OCCN(C)C)c1ccccc1 (stereo unspecified),inactive,–,–
Nc1nc2c(ncn2COCCO)c(=O)[nH]1,inactive,–,–
NS(=O)(=O)c1cc2c(cc1Cl)NC=NS2(=O)=O,inactive,–,–
c1ccc([C@H]2CN3CCSC3=N2)cc1,inactive,–,–
NNCCc1ccccc1,inactive,–,–
N[C@@H]1CONC1=O,inactive,–,–
O=C1CCC(N2C(=O)c3ccccc3C2=O)C(=O)N1 (stereo unspecified),inactive,–,–
O=C1CCc2cc(OCCCCc3nnnn3C3CCCCC3)ccc2N1,inactive,–,–
C1COC(NC(C2CC2)C2CC2)=N1,inactive,–,–
C[C@]12CCC(=O)C=C1CC[C@@H]1[C@@H]2[C@@H](O)C[C@@]2(C)[C@H]1CC[C@]2(O)C(=O)CO,inactive,–,–
CC(C)C[C@H](NC(=O)[C@@H](O)[C@H](N)Cc1ccccc1)C(=O)O,inactive,–,–
NC[C@H](O)c1ccc(O)c(O)c1,inactive,–,–
CCOC(=O)C1=C[C@]2(CC)CCCN3CCc4c(n1c1ccccc41)[C@@H]32,–,-21.6,–
O=C(Nc1nc2ccccc2n1CCN1CCOCC1)c1cccc([N+](=O)[O-])c1,inactive,–,–
O=NN(CCCl)C(=O)NCCCl,inactive,–,–
Nc1ccc(S(=O)(=O)Nc2ccnn2-c2ccccc2)cc1,inactive,–,–

SMILES,Potency,"activity change, negative = inhibition [%]",outcome
Cn1cnc([N+](=O)[O-])c1Sc1ncnc2nc[nH]c12,inactive,–,–
Clc1cccc(Cl)c1NC1=NCCN1,inactive,–,–
CC(C[N+](C)(C)C)OC(N)=O (stereo unspecified),inactive,–,–
Cc1[nH]c(=O)c(C#N)cc1-c1ccc2nccn2c1,inactive,–,–
CCn1cc(C(=O)O)c(=O)c2cc(F)c(N3CCNC(C)C3)c(F)c21 (stereo unspecified),inactive,–,–
NC(=O)c1cnccn1,inactive,–,–
Cc1[nH]c(=O)c(C#N)cc1-c1ccncc1,inactive,–,–
Oc1ccc(C2CNCCc3c2cc(O)c(O)c3Cl)cc1 (stereo unspecified),inactive,–,–
CN1CCN(CCCN2c3ccccc3Sc3ccc(C(F)(F)F)cc32)CC1,inactive,–,–
OC(CN1CCC(Cc2ccc(F)cc2)CC1)c1ccc(Cl)cc1 (stereo unspecified),–,–,inactive
Cc1cccc(-c2[nH]c(C(C)(C)C)nc2-c2ccc3nccnc3c2)n1,inactive,–,–
O=c1[nH]cnc2[nH]ncc12,inactive,–,–
NC(N)=NC(=O)c1nc(Cl)c(N)nc1N,–,1.21,–
CCCC(CCC)C(=O)O,inactive,–,–
Nc1nc2ccc(OC(F)(F)F)cc2s1,inactive,–,–
O=C(O)COCCN1CCN(C(c2ccccc2)c2ccc(Cl)cc2)CC1 (stereo unspecified),inactive,–,–
